This is a sample that favours compounds with a hit; in the whole collection about 6.7% have one here.
GDH-TPI counter: GDH-TPI coupled enzyme inhibition counter-screen; GDH-TPI coupled enzyme counterscreen, NADH absorbance; inhibition, % at 4.8 µM; 360,000 tested, 1.2% active; AID 588335; in the data active = inhibition above about 30%
Bead autofluor: compound fluorescence in toxin protease inhibitor counterscreen; AID 624483; 360,000 tested, 3.1% active; fluorescence intensity (test concentration not listed); compound autofluorescence counterscreen, microsphere flow cytometry; hits give high values; in the data active = fluorescence intensity above about 16000; inconclusive = no clear call, values can overlap the other calls
FBA Mtb inh: inhibits M. tuberculosis FBA enzyme; P9WQA3; purified M. tuberculosis FBA, fluorescence read-out; inhibition, % at 1 µM; 360,000 tested, 2.3% active; in the data active = inhibition above about 27%
Anthrax LF prot: blocks Bacillus anthracis lethal factor protease. 360,000 tested, 0.12% active. multiplex microsphere protease cleavage assay, LF. inhibition, % at 10 µM
BoNT F protease: inhibitors of Botulinum neurotoxin F light chain protease; inhibition, % at 10 µM; AID 588497; Multiplex microsphere protease cleavage assay, flow cytometry; 360,000 tested, 0.22% active; in the data active = inhibition above about 35%, passing the limit was not always enough; inconclusive = no clear call, values can overlap the other calls
BoNT-A LC inh2: BoNT A light chain protease inhibition. multiplex microsphere protease substrate cleavage, flow cytometry. 360,000 tested, 0.17% active. inhibition, % at 10 µM
Numbers stand for hits; n = inactive; u = inconclusive; + = active, no number. Cut-off read from the data, not from the text of the source, unless noted: active = inhibition above about 30%; inconclusive = no clear call, values can overlap the other calls; inactive = below that.

SMILES | GDH-TPI counter | Bead autofluor | FBA Mtb inh | Anthrax LF prot | BoNT F protease | BoNT-A LC inh2
Cc1cc2occ(CC(=O)Nc3nccs3)c2cc1C(C)C | n | 22242 | n | n | n | u
CC1=C(C(=O)N(C)C)CC(CC(=O)NC2CCCCC2)C(=O)N1CCC1=CCCCC1 (stereo not drawn) | n | n | n | n | n | n
COc1ccc(-c2cc3ccc(O)cc3oc2=O)cc1 | n | n | + | n | n | n
O=C(CN1CCCC1)NCC(=O)Nc1ccc(F)cc1 | n | n | + | n | n | n
Cc1ccc(SCc2c(C(=O)N/N=C/c3ccc4c(c3)OCO4)nnn2-c2nonc2N)cc1 | n | n | n | n | n | n
O=C(O)c1ccc(N/N=C/c2ccncc2)cc1 | 31.6 | n | n | n | n | n
CCC(=O)Nc1ccc(-c2nnc(SCC(=O)Nc3nccs3)n2C)cc1 | n | 19859 | n | n | n | n
O=C(CN1C(=O)NC2(CCCC2)C1=O)Nc1ccccc1C(F)(F)F | n | n | n | n | n | n
Cc1cc(C)cc(NC(=S)N=Nc2c(O)n(C)c3ccc(S(=O)(=O)N4CCOCC4)cc23)c1 | n | n | n | n | n | 36.8
Cc1cc(NC(=O)Cn2nnc3sc4c(c3c2=O)CCCC4)no1 | n | 17027 | n | n | n | n
COc1ccc(/C=N/Nc2nn3cnnc3c3ccccc23)cc1 | 34.6 | n | n | n | u | u
COC(=O)c1sc2ccccc2c1C(=O)OC | n | 22728 | n | n | n | u
O=C1N=C(N2CCOCC2)S/C1=C1\C(=O)N(Cc2ccccc2)c2ccccc21 | n | 16736 | n | n | n | n
CCOC(=O)Cc1cc(=O)n2[nH]c(-c3ccccc3)cc2n1 | n | n | n | n | n | n
CC(C)OC(=O)c1c(NC(=O)CCC(=O)O)sc2c1CCCCC2 | n | n | n | n | n | n
Cc1ncsc1C(=O)N1N=C2/C(=C/c3ccccc3)CCCC2C1c1ccccc1 (stereo not drawn) | n | n | n | n | n | n
Cc1cc(-c2ccc(C(C)C)c(S(=O)(=O)NCCN3CCC(C)CC3)c2)on1 | n | n | n | n | n | n
CCC(Sc1ncccc1C(=O)OC(C)C)C(=O)N1CCOCC1 (stereo not drawn) | n | 22945 | n | n | n | u
Cc1nn(Cc2ccccc2Cl)c(C)c1C(=O)OCC(=O)NC1CCCC(C)C1C (stereo not drawn) | n | n | n | n | n | n
CCOC(=O)CNC(=O)Cn1cnc2c(nnn2-c2cccc(Cl)c2)c1=O | n | 23372 | n | n | n | n
O=C(/C=C/c1cc([N+](=O)[O-])ccc1OC(F)F)NCc1ccc(Cl)cc1 | n | n | n | n | n | n
O=C(Cc1cc(=O)oc2cc(O)ccc12)NC(Cc1ccc(Cl)cc1)C(=O)O (stereo not drawn) | n | n | + | n | n | n
CSc1cccc(NC(=O)CN(C)S(=O)(=O)c2ccc(F)cc2)c1 | n | n | n | n | n | n
C=C(C)C1CC=C(C)/C(=N/NC(=O)c2ccc(NC(=O)CCC)cc2)C1 (stereo not drawn) | n | 16939 | n | n | n | u
O=C(COc1ccc(S(=O)(=O)NC2CCCCC2)cc1)NCc1ccccn1 | n | n | n | n | n | n
SMILES | GDH-TPI counter | Bead autofluor | FBA Mtb inh | Anthrax LF prot | BoNT F protease | BoNT-A LC inh2
COc1ccc(/C=C/C(=O)NCCCNC(=O)/C=C/c2ccc(OC)c(OC)c2)cc1OC | n | n | n | n | n | n
CCn1c(SCC(=O)Nc2nccs2)nnc1-c1ccc(C)cc1 | n | u | n | n | n | n
CN1CCN(Cc2ccc(Sc3ccc(Cl)cc3)c([N+](=O)[O-])c2)CC1 | n | n | n | n | n | n
NC(=O)C1CCN(C(=O)c2ccc3c(=O)n(Cc4ccco4)c(SCC(=O)c4ccccc4)nc3c2)CC1 | n | n | n | n | n | n
Cc1cc(SCC(=O)N/N=C/c2ccc(O)c(O)c2O)c(C)cc1Br | n | 22001 | n | n | n | n
CNc1ncnc(NC)c1[N+](=O)[O-] | n | n | n | n | n | n
CCCCCn1c(SCC(=O)OCC)nc2cc(C(=O)N3CCC(C(N)=O)CC3)ccc2c1=O | n | 21996 | n | n | n | n
COc1ccccc1NC(=O)C1CCCCN1S(=O)(=O)c1ccc(F)cc1 (stereo not drawn) | n | 16434 | n | n | n | n
CCOC(=O)c1nn(-c2c(C)n(C)n(-c3ccccc3)c2=O)cc1O | n | n | n | n | n | n
Nc1cc(Cl)c2nonc2c1[N+](=O)[O-] | n | n | n | n | n | n

Compound activity: PubChem BioAssay, several laboratories
